Experimental data: PubChem BioAssay (NCATS)
Values joined by “and” are separate entries in the source; they are usually repeats but may differ in a detail not shown here. Identical values can stand only once. Inconclusive results are not listed. Active and inactive are the calls of the source. Calls follow the shape of the dose curve; as a rule, active = well fitted activation curve with a large enough effect; inconclusive = small, poorly fitted or top-dose-only effect; inactive = no such curve, though single readings can be large or run the other way. Peptide text beside a SMILES is read from it. * marks the point of attachment. βNA = c1ccc2cc(N*)ccc2c1; Cbz = O=C(OCc1ccccc1)*

target: Cellular tumor antigen p53 (Homo sapiens) (UniProt P04637); experiment: Primary qHTS for small molecule compounds that upregulate eGFP-tagged delta133p53alpha (in N-terminal) cells. (AID 2060322); conditions: NCI-H358 eGFP-delta133p53alpha fluorescence, 24 h; activation: stronger effect = higher value; also: nearly all actives have a fitted effect of over 75% in size;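 as to activation: cells pre-induced with doxycycline then dosed without doxycycline; series mostly up to about 56 µM; 0% = DMSO vehicle and 100% = reference activator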
Sequence (P04637 whole entry, looked up): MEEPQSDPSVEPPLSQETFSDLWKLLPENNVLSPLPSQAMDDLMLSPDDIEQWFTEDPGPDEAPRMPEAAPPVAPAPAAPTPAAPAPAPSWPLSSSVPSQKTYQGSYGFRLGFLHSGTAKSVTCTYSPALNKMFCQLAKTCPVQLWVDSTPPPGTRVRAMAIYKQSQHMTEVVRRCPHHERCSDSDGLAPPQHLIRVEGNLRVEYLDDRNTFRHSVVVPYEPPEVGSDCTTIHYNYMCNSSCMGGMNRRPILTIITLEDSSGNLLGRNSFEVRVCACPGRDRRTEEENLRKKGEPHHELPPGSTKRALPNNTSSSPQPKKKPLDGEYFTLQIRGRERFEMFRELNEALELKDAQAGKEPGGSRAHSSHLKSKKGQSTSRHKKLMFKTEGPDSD
How it was run: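 NCI-H358 cells pre-induced 24 h with 10 ng/ml doxycycline for eGFP-delta133p53alpha, plated dox-free and exposed 24 h at 37C to titrated compounds. Fixed, Hoechst-stained; gated GFP peak intensity by laser scanning cytometry, normalized to DMSO (0%) and 57.5 uM 5-azacytidine (100%).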
Potency is read from the fitted curve at half-maximal effect.

| SMILES | activation | Potency |
| --- | --- | --- |
| CSCC1OC(n2cnc3c(N)ncnc32)C(O)C1O (stereo not given) | 6.11% (inactive) | – |
| C[C@@H]1C[C@H](O)/C=C/[C@H](O)[C@@H](O)CC(=O)O1 | -9.92% (inactive) | – |
| O=C1NC2CCCCN2C12CCN(CCCN1c3ccccc3CCc3ccc(Cl)cc31)CC2 (stereo not given) | – | 13.5 µM (active) |
| CCOC(=O)c1cc(C#N)c(N2CCC(C(=O)NS(=O)(=O)Cc3ccccc3)CC2)nc1C | 5.67% (inactive) | – |
| C=C(C)C1CCC2(C(=O)O)CCC3(C)C(CCC4C5(C)C(C=O)C(O)C(C)(C)C5CCC43C)C12 (stereo not given) | -19.8% (inactive) | – |
| CC[C@]12CCCN3CCc4c(n(c5ccccc45)C(=O)C1)[C@@H]32 | – | 13.8 µM (active) and 10.7 µM (active) |
| C=C1CC[C@@H](O)[C@]2(C)C[C@H]3OC(=O)C(=C)[C@H]3CC12 (stereo not given in full) | – | 21.3 µM (active) |
| CC1(C)C[C@@H]2[C@H](C1)[C@@]1(C)C[C@]13C(O)OC[C@]3(O)[C@H]2O (stereo not given in full) | 6.25% (inactive) | – |
| CC(C)/C=C1\NC(=O)C(C(C)C)n2c1nc1c(c2=O)C=CC=CO1 (stereo not given) | -7.63% (inactive) | – |
| O=C(/C=C/c1ccc(O)cc1)OC[C@H]1O[C@@H](OC(=O)/C=C/c2ccccc2)[C@H](O)[C@@H](O)[C@@H]1O | -1.53% (inactive) | – |
| O=C(Cc1ccccc1)OC[C@H]1O[C@H](O[C@H]2O[C@H](CO)[C@@H](O)[C@H](O)[C@H]2O)[C@H](O)[C@@H](O)[C@@H]1O | -3.05% (inactive) | – |
| CC(C)CC(NC(=O)OCc1ccccc1)C(=O)NC(CC(C)C)C(=O)NC(CCC(=O)O)C(=O)Nc1ccc2ccccc2c1 (stereo not drawn) (Cbz-Leu-Leu-Glu-βNA; configuration not given here) | -5.67% (inactive) | – |
| COc1cc(C(CO)CO[C@@H]2O[C@H](CO)[C@@H](O)[C@H](O)[C@H]2O)ccc1O (stereo not given in full) | -11.5% (inactive) | – |
| COC(=O)[C@H](Cc1cccc(C(=N)N)c1)[C@@H](C)NC(=O)c1ccc(-c2cc[n+]([O-])cc2)cc1 | 8.93% (inactive) | – |
| CC(=O)O[C@H]1[C@H](Oc2ccccc2COC(=O)C2(O)C=CCCC2=O)O[C@H](CO)[C@@H](O)[C@@H]1O (stereo not given in full) | -9.92% (inactive) | – |
| CC(C)CCC(=O)CC1c2ccccc2C(=O)N1c1ccc2ccc(Cl)nc2n1 (stereo not given) | 0.477% (inactive) | – |
| C[C@@H]1CC[C@]2(C(=O)O[C@@H]3O[C@H](CO[C@@H]4O[C@H](CO)[C@@H](O[C@@H]5O[C@@H](C)[C@H](O)[C@@H](O)[C@H]5O)[C@H](O)[C@H]4O)[C@@H](O)[C@H](O)[C@H]3O)CC[C@]3(C)C(=CCC4[C@@]5(C)C[C@@H](O)[C@H](O)[C@@](C)(CO)C5CC[C@]43C)C2[C@H]1C (stereo not given in full) | -19.6% (inactive) | – |
| C=C1C(=O)O[C@@H]2C[C@H](C)C3=CC(=O)[C@H](O)[C@@]3(C)C[C@H]12 | – | 30.1 µM (active) |
| CC1(C)CCCC2(C)C1C(=O)C=C(C(=O)O)C2(O)C(=O)O (stereo not given) | 41.2% (inactive) | – |
| CC(C)(O)C1CC(=O)C2(C)C(CCC3(C)C(c4ccoc4)OC(=O)C4OC432)C12CCC(=O)OC2 (stereo not given) | -3.57% (inactive) | – |

| SMILES | activation | Potency |
| --- | --- | --- |
| C/C(=C/CO)CC[C@H]1[C@]2(C)C[C@H](O)CC(C)(C)[C@H]2CC[C@]1(C)O | -9.92% (inactive) | – |
| CC(=O)N[C@@H](CCCCN)C(=O)N(C)[C@@H](CC(C)C)C(=O)N[C@H](C(=O)N(C)[C@@H](Cc1ccccc1)C(=O)N[C@H](Cc1ccccc1)C(N)=O)C(C)C | 7.67% (inactive) | – |
| COC1OC(O)C2(CCC3(O2)C(C)CC2OC(=O)C4(C)CCCC3(C)C24)C1O (stereo not given) | 9.92% (inactive) | – |
| Cc1ccn(-c2cc(Cl)ccc2[C@@H](Oc2cc(-c3ccc(C[C@H](N)C(=O)O)cc3)nc(N)n2)C(F)(F)F)n1 | -7% (inactive) | – |
| C=C1CC[C@]2(C(=O)O[C@@H]3O[C@H](CO)[C@@H](O)[C@H](O)[C@H]3O)CC[C@]3(C)C(=CCC4[C@@]5(C)C[C@H](O)[C@@H](O[C@@H]6O[C@H](C(=O)O)[C@@H](O)[C@H](O)[C@H]6O)[C@](C)(C=O)C5CC[C@]43C)C2C1 (stereo not given in full) | -11.6% (inactive) | – |
| Cn1cc(S(C)=O)c(=O)c2ccc(F)cc21 (stereo not given) | -7.53% (inactive) | – |
| COC(=O)C1=CO[C@@H](O[C@@H]2O[C@H](CO)[C@@H](O)[C@H](O)[C@H]2O)[C@@H]2[C@@](C)(O)[C@@H](O)C[C@]12O | -2.29% (inactive) | – |
| CCC[C@@H]1O[C@@H]2C[C@H]3[C@@H]4CCC5=CC(=O)C=C[C@]5(C)[C@H]4[C@@H](O)C[C@]3(C)[C@]2(C(=O)CO)O1 | 6.33% (inactive) | – |
| CC1(C)CC[C@]2(C(=O)O)[C@H](O)C[C@]3(C)C(=CCC4[C@@]5(C)CC[C@H](O[C@@H]6OC[C@@H](O)[C@H](O)[C@H]6O)[C@@](C)(C(=O)O)C5CC[C@]43C)[C@@H]2C1 (stereo not given in full) | 6.11% (inactive) | – |
| CC(=O)c1[nH]cc(CCC(=O)O)c1CC(=O)O | -15.3% (inactive) | – |
| C=CC(C)(O)CC/C=C(\C)C(=O)OC1C(O)C(CO)OC(OC(=O)C23CCC(C)(C)CC2C2=CCC4C5(C)CCC(OC6OC(COC7OCC(OC(C)=O)C(O)C7OC7OC(COC(C)=O)C(O)C(O)C7O)C(O)C(O)C6O)C(C)(C)C5CCC4(C)C2(C)C(O)C3O)C1OC1OCC(OC2OCC(O)C(OC3OCC(O)C(O)C3O)C2O)C(O)C1O (stereo not given) | -9.16% (inactive) | – |
| CCOc1ccc(-n2c(C(C)N(Cc3cccnc3)C(=O)Cc3ccc(F)c(C(F)(F)F)c3)nc3ncccc3c2=O)cc1 (stereo not given) | – | 19 µM (active) |
| CC1OC(OCC2OC(OC3CCC4(C)C(CCC5(C)C4CC=C4C6CC(C)(C)CCC6(C(=O)OC6OC(CO)C(O)C(O)C6O)CCC45C)C3(C)CO)C(O)C(O)C2O)C(O)C(O)C1O (stereo not given) | -9.92% (inactive) | – |
| CC1(C)CCCC2(C)C1C(O)C=C(CO)C2(O)CO (stereo not given) | -13.7% (inactive) | – |
| C=CC1(C)CC2=CCC3C(C)(C(=O)O)CCCC3(C)C2CC1OC(C)=O (stereo not given) | -14.5% (inactive) | – |
| O=C1NC(=Nc2ccccc2F)S/C1=C\c1ccc(C(=O)O)cc1 | 0.333% (inactive) | – |
| C[C@@]12C[C@]3(O)O[C@H](O1)[C@]1(COC(=O)c4ccccc4)[C@H]3C[C@@]12O[C@@H]1O[C@H](CO)[C@@H](O)[C@H](O)[C@H]1O | 25% (inactive) | – |
| Cc1ccccc1-n1c([C@H](C)Nc2nc(N)nc3nc[nH]c23)nc2cccc(C)c2c1=O | -15.2% (inactive) | – |
| CC1(C)CC[C@]2(C(=O)O[C@@H]3O[C@H](CO)[C@@H](O)[C@H](O)[C@H]3O)CC[C@]3(C)C(=CCC4[C@@]5(C)CC[C@H](O[C@@H]6O[C@H](C(=O)O)[C@@H](O)[C@H](O)[C@H]6O)C(C)(C)C5CC[C@]43C)C2C1 (stereo not given in full) | -0.893% (inactive) | – |
| COC1CC(=O)C23C(=O)NC(Cc4c[nH]c5ccccc45)C2C(C)C2(C)OC2C3/C=C/CC(C)CC1O (stereo not given) | – | 13.1 µM (active) |
